In PubChem BioAssay (EPA / NIEHS):
Values joined by “and” are separate entries in the source; they are usually repeats but may differ in a detail not shown here. Identical values can stand only once. Results filed as inconclusive are left out. Where a structure was tested more than once in an assay, its records may differ in their call. Active and inactive are the calls of the source. Rule for the calls, unless noted: active = hit-call score of the fitted dose curve at least 0.9, where 1 is the maximum; inactive = score below 0.9.

Experiments:
[1] = CCTE_Shafer_MEA_acute_burst_percentage_mean: CCTE's Neural Acute Assay for Percentage of Spikes in a Burst, Shafer Lab (AID 2284017);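 for AC50: curve fitted for loss of signal so potency reflects decreased burst percentage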
In short: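 Primary rat cortical neurons on 16-electrode MEA wells; 40 min baseline recorded at DIV 13 or 15, then 40 min after compound (0.03-40 uM) at 37 C. Well-mean fraction of spikes in single-electrode bursts; percent change from baseline, DMSO as negative control.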

[2] = CCTE_Shafer_MEA_acute_burst_percentage_std: CCTE's Neural Acute Assay for Standard Deviation of Burst Percentage, Shafer Lab (AID 2284018);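 note: fitted in the negative direction so actives lower burst percentage SD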
In short: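 Primary rat cortical neurons on 16-electrode MEA wells were recorded 40 min at baseline (DIV 13 or 15), then 40 min after compound (0.03-40 uM), at 37 C. Well value is SD across electrodes of spikes-in-bursts/total spikes; endpoint is percent change, DMSO-referenced.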

[3] = CCTE_Shafer_MEA_acute_per_network_burst_spike_number_std: CCTE's Neural Acute Assay for Standard Deviation of Number of Spikes in a Network Burst, Shafer Lab (AID 2284020);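 note: fitted for decrease in spike-number SD versus DMSO so actives lower it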
In short: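 Primary rat cortical neurons on 48-well MEAs (16 electrodes/well) recorded at DIV 13 or 15: 40-min baseline, then 40 min with compound (0.03-40 uM), 37 C. Value is percent change in SD of spikes per network burst, relative to DMSO.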

[4] = CCTE_Shafer_MEA_acute_per_network_burst_electrodes_number_mean: CCTE's Neural Acute Assay for Mean Number of Electrodes in a Network Burst, Shafer Lab (AID 2284021);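 note: curves fitted for decreases only so hits reduce electrodes per burst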
In short: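 Rat primary cortical neurons on 48-well MEAs, DIV 13 or 15, were treated at 0.03-40 uM. Spikes were detected at 8x rms noise and recorded at 37 C. The mean electrodes per network burst in a 40 min exposure recording was expressed as percent change from a 40 min baseline.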

[5] = CCTE_Shafer_MEA_acute_network_burst_percentage: CCTE's Neural Acute Assay for Percentage of Network Bursts, Shafer Lab (AID 2284022);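 note: curves fitted for loss so actives lower network burst percentage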
In short: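 Rat primary cortical neuron networks on 48-well MEA plates, DIV 13 or 15, treated acutely with compound (0.03-40 uM, at least three wells). Percent of spikes within network bursts compared between 40-min recordings before and during exposure at 37 C, expressed as percent change.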

[6] = CCTE_Shafer_MEA_acute_cross_correlation_area: CCTE's Neural Acute Assay for Area of Cross Correlation, Shafer Lab (AID 2284024);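 note: curves fitted for loss of cross-correlation area so actives lower synchrony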
In short: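 Rat primary cortical neurons on 48-well MEA, DIV 13 or 15; compounds 0.03-40 uM. Baseline and post-exposure 40 min recordings at 37 C; percent change in area under pooled inter-electrode cross-correlation near zero lag, relative to DMSO.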

[7] = CCTE_Shafer_MEA_acute_cross_correlation_HWHM: CCTE's Neural Acute Assay for Cross Correlation at Half Width at Half Maximum, Shafer Lab (AID 2284026);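 note: percent change per well from pre-dose baseline in spike cross-correlogram half width; hits are a decrease in cross-correlogram half width relative to DMSO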
In short: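 Rat primary cortical neurons on 48-well MEA plates; 40-min baseline and 40-min post-exposure recordings at 37 C on DIV 13 or 15, compounds 0.03-40 uM. Spikes detected at 8x rms noise; percent change in cross-correlogram HWHM per well vs baseline.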

[8] = CCTE_Shafer_MEA_acute_synchrony_index: CCTE's Neural Acute Assay for Synchrony, Shafer Lab (AID 2284027);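 note: network synchrony index of spontaneous spiking in primary rat cortical neurons on MEAs; fitted for loss of signal so actives lower synchrony relative to DMSO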
In short: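 Spontaneous firing of mature rat cortical networks is captured extracellularly on microelectrode arrays at 37 C, with wells needing ≥10 active electrodes. Each compound (0.03-40 uM) is judged by the change in synchrony index from baseline over 40 min.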

[9] = CCTE_Deisenroth_AIME_96WELL_CTox_Active: Cytotoxicity Assessment (CTOX) in CCTE's 96-well Estrogen Receptor Transactivation Assay with AIME metabolic competence (metabolism positive), Deisenroth Lab (AID 2284028; active = hit-call score of the fitted dose curve at least 0.9, where 1 is the maximum)
In short: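 Chemicals (0.002–200 uM) were first incubated 2 h with alginate-immobilized phenobarbital/beta-naphthoflavone-induced male rat liver S9; conditioned medium then went onto VM7Luc4E2 cells for 24 h, with viability read by protease-substrate fluorescence, fitted bidirectionally.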

[10] = CCTE_Shafer_MEA_dev_firing_rate_mean: CCTE's Neural Network Formation Assay for Mean Firing Rate, Shafer Lab (AID 2284031);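 for AC50: curve fitted for loss of firing so AC50 reflects decreased mean firing rate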
In short: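 Developing rat cortical networks on MEA plates undergo 12-day compound exposure. Firing frequency, averaged across active electrodes, is integrated as area under the curve over four recording days, referenced to DMSO.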

[11] = CCTE_Shafer_MEA_dev_active_electrodes_number: CCTE's Neural Network Formation Assay for Number of Active Electrodes, Shafer Lab (AID 2284040; active = hit-call score of the fitted dose curve at least 0.9, where 1 is the maximum;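 note: potency for loss of active electrodes versus DMSO so lower counts are hits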)
In short: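 Rat cortical primary cultures, 1.5 x 10^5 cells/well, PEI-coated MEA, laminin drop. Continuous exposure DIV 0–12; full media/compound change DIV 5, 9. Readout: electrodes with mean firing ≥5 spikes/min; AUC across days; loss vs DMSO.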

[12] = CCTE_Shafer_MEA_dev_burst_rate: CCTE's Neural Network Formation Assay for Burst Rate, Shafer Lab (AID 2284042);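 for AC50: potency for loss of burst rate below DMSO control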
In short: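 Rat primary cortical cultures on PEI/laminin MEA; compound from plating, re-dosed at DIV 5, 9 media change. Single-electrode bursts/recording length, well mean of active electrodes; AUC over DIV 5–12 recordings; loss-of-signal vs DMSO.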

[13] = CCTE_Shafer_MEA_dev_per_burst_interspike_interval: CCTE's Neural Network Formation Assay for Burst Interspike Interval, Shafer Lab (AID 2284044);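 note: mean spike spacing inside bursts as AUC over recordings on days 5 7 9 12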;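 for AC50: potency for a decrease of within-burst interspike interval below DMSO level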
In short: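 Primary rat cortical neurons on 48-well MEA plates, exposed from day 0 through day 12, treatment renewed at DIV 5 and 9. Within-burst interspike interval recorded days 5, 7, 9, 12, well-averaged, summarised as AUC; negative fit versus DMSO.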

[14] = CCTE_Shafer_MEA_dev_burst_duration_mean: CCTE's Neural Network Formation Assay for Mean Burst Duration, Shafer Lab (AID 2284045);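 for AC50: curve fitted for loss meaning shorter burst duration than DMSO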
In short: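 Primary rat cortical neurons on PEI-coated 16-electrode MEA wells, exposed from plating through day 12 with compound renewed at DIV 5 and 9; spontaneous activity recorded days 5, 7, 9, 12. Well-mean burst duration collapsed as trapezoidal AUC, fitted for loss versus DMSO.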

[15] = CCTE_Shafer_MEA_dev_interburst_interval_mean: CCTE's Neural Network Formation Assay for Mean Interburst Interval, Shafer Lab (AID 2284046);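 note: well-mean interburst interval of bursting electrodes as AUC over four recording days; curve fitted for decrease in interburst interval relative to DMSO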
In short: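 Rat cortical neurons, 1.5 x 10^5 cells/well, 48-well MEA; compound from day 0 through DIV 12, media and treatment renewed DIV 5/9. Recordings DIV 5, 7, 9, 12; well-mean interburst interval → trapezoidal AUC, loss direction vs DMSO.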

[16] = CCTE_Shafer_MEA_dev_inter_network_spike_interval_mean: CCTE's Neural Network Formation Assay for Mean Inter-network Spike Interval, Shafer Lab (AID 2284047);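 for AC50: potency for a decrease in mean inter-network spike interval below DMSO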
In short: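 Primary rat cortical neurons on PEI-coated 48-well MEAs (16 electrodes/well) were exposed from plating day 0 to DIV 12, with dosing renewed at DIV 5 and 9. Recordings at DIV 5, 7, 9, 12 were collapsed by trapezoidal AUC, loss-of-signal fit vs DMSO.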

[17] = biological target: Estrogen receptor (Homo sapiens) (UniProt P03372); assay: CCTE_Deisenroth_AIME_384WELL_LUC_Active: CCTE's 384-well Estrogen Receptor Transactivation Assay with AIME metabolic competence (ERTA luciferase; metabolism positive), Deisenroth Lab (AID 2284030; active = hit-call score of the fitted dose curve at least 0.9, where 1 is the maximum)
Estrogen receptor (Homo sapiens), sequence (P03372 whole entry, looked up): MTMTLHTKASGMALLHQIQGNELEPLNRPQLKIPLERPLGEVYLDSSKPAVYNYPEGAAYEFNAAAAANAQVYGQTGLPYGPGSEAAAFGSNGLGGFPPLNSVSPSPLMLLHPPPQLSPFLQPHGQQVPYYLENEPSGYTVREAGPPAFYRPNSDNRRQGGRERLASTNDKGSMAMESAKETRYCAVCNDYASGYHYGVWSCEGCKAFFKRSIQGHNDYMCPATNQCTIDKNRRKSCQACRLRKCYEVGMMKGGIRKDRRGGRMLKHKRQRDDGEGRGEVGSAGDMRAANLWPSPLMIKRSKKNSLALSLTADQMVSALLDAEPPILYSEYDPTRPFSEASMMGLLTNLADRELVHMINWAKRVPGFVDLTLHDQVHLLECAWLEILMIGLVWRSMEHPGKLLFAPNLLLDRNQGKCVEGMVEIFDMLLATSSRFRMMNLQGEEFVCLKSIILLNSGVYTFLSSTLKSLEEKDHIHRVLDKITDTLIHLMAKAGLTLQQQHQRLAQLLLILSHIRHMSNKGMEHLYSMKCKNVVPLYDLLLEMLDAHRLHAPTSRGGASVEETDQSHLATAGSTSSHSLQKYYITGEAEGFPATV
In short: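 Chemicals (10-point, 0.002-200 uM) were first incubated 2 hours with alginate-immobilized induced male Sprague Dawley rat liver S9. The conditioned medium was then applied to VM7Luc4E2 cells for 24 hours, with ER luciferase induction read by luminescence relative to 17beta-estradiol.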

[18] = biological target: Estrogen receptor (Homo sapiens) (UniProt P03372); assay: CCTE_Deisenroth_AIME_384WELL_LUC_Shift: CCTE's 384-well Estrogen Receptor Transactivation Assay with AIME metabolic competence data shift (ERTA luciferase; difference in metabolism positive and negative), Deisenroth Lab (AID 2284041);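 note: shift is response with S9 minus without S9 so positive means metabolism raised ER signal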
In short: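 Here, parent compounds undergo 2 h phase I metabolism by PB/BNF-induced rat S9 before 24 h transactivation in VM7Luc4E2 cells; the curve models S9-positive minus S9-negative response over a 10-point series.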

[19] = CCTE_Deisenroth_AIME_384WELL_CTox_Active: Cytotoxicity Assessment (CTOX) in CCTE's 384-well Estrogen Receptor Transactivation Assay with AIME metabolic competence (metabolism positive), Deisenroth Lab (AID 2284037; active = hit-call score of the fitted dose curve at least 0.9, where 1 is the maximum;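 note: activity means signal loss indicating cell death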)
In short: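 VM7Luc4E2 breast cells received medium pre-incubated 2 h with chemical over alginate microspheres holding induced male Sprague Dawley rat liver S9; viability read 24 h later by protease-substrate fluorescence. Loss of signal, bidirectional fit, 0.002–200 uM.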

Measured: AC50

CCCCOC(=O)c1ccccc1C(=O)OCc1ccccc1
active: [1] 6.09 µM | [2] 5 µM | [3] 5 µM | [4] 5 µM | [5] 8.11 µM | [7] 6.42 µM | [8] 7.33 µM | [11] 22.7 µM
not listed: [17] | [18] | [19]
inactive: all other assays above

CCC[CH2][Sn]([Cl])([CH2]CCC)[CH2]CCC
active: [1] 221 nM and 330 nM | [2] 7.27 µM | [3] 0.239 µM | [4] 0.992 µM | [5] 0.243 µM | [6] 16.8 nM and 54 nM | [7] 0.463 µM | [8] 237 nM and 322 nM | [10] 8.92 nM | [11] 0.0428 µM | [12] 43 nM | [13] 0.0392 µM | [14] 30.2 nM | [15] 0.0762 µM | [16] 76.9 nM
inactive: [2] | [3] | [4] | [5] | [7]

CCC(C)c1ccc(O)cc1 (stereo not drawn)
active: [1] 29.6 µM | [3] 30 µM | [5] 33.9 µM | [7] 30.5 µM | [8] 30.5 µM
inactive: [2] | [4] | [6]

ClC1=C(Cl)C2(Cl)C3C(Cl)C=CC3C1(Cl)C2(Cl)Cl (stereo not drawn)
active: [1] 0.72 µM | [2] 20 µM | [4] 4.31 µM | [6] 4.37 µM | [10] 4540 nM | [11] 4.27 µM | [12] 2740 nM | [15] 2.32 µM
inactive: [3] | [5] | [7] | [8] | [13] | [14] | [16]

O=C(Oc1ccc(Br)cc1)N1CCN2CCC1CC2
inactive: [1] | [2] | [3] | [4] | [5] | [6] | [7] | [8] | [17] | [18]

CC(C)COC(=O)c1ccccc1C(=O)OCC(C)C
active: [1] 9.02 µM | [3] 8.5 µM | [7] 5.62 µM | [8] 9.02 µM | [13] 23.2 µM | [15] 12.8 µM
not listed: [9] | [11] | [17] | [18] | [19]
inactive: all other assays above

COC(=O)Nc1nc2ccccc2[nH]1
active: [11] 15.3 µM
not listed: [9] | [17] | [18]
inactive: all other assays above

O=C(N[C@H](c1ccccc1)[C@@H]1CN2CCC1CC2)c1c(Cl)ccc(C(F)(F)F)c1Cl
active: [7] 18.5 µM
inactive: [1] | [2] | [3] | [4] | [5] | [6] | [8] | [19]
